Reference: PubChem BioAssay (NCI)
Values joined by “and” are separate entries in the source; they are usually repeats but may differ in a detail not shown here. Equal entries are not always repeated. The panel holds about 83,000 compounds, 20% with a hit somewhere; the sample as a whole holds those more often.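 How to read the values: 0–100, growth inhibition (40 = 60% inhibited); 0, no net growth; -100 to 0, cell death (-40 = 40% of starting cells died; -100 = all dead).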 A number with no mark means an inactive call. Active and inactive are the calls of the source.

Each compound was assayed on CAKI-1 renal (assay: NCI-60 one-dose screen, 48 h (100 = growth as untreated, 0 = no growth, -100 = all killed)). Settings: 10 µM unless noted.
Protocol: Growth inhibition of the CAKI-1 human tumor cell line is measured as a screen for anti-cancer activity. Cells are grown in 96 well plates and exposed to the test compound for 48 hours. Compounds are tested at a single concentration, which is 10^-5 M for most compounds. The reported endpoint is percent growth (GI% or GIPRCNT), where numbers from 0 - 100% represent growth inhibition, and numbers from -100% - 0 represent cell death. For example, a value of 40 represents 60% growth inhibition. A value of 0 means no net growth occurred over the course of the experiment. A value of -40 indicates 40% of cells at the beginning of the experiment died by the end of the experiment. A value of -100 means all cells are dead at the end of the experiment.
NCI-60 Human Tumor Cell Lines Screen was performed using the standard one-dose NCI protocol, which is described in more detail at https://dtp.cancer.gov/discovery_development/nci-60/default.htm.
Compounds with GIPRCNT values below 10 were considered active. Activity score was based on GIPRCNT using the following formula: […]
Score is 0 for GIPRCNT values of 100 or above, 50 for GIPRCNT values of 0, and 100 for GIPRCNT values of -100.

| Structure (SMILES) | growth |
| --- | --- |
| Cc1ccc(C(=O)Nc2cccc(C(=O)NC(=S)Nc3ccc(S(N)(=O)=O)cc3)c2)cc1 | 49.5% |
| COc1ccc2nc(NC(=O)c3ccc(N(C)C)cc3)sc2c1 | 79.6% |
| ClC(Cn1ncc2c(Nc3cccc(Br)c3)nc(SCCN3CCOCC3)nc21)c1ccc(Br)cc1 (stereo not given) | -28% (active) |
| Cc1ccc(C(=O)Nc2ccc(-n3ccnc3)c(C(F)(F)F)c2)cc1C#Cc1cnc2cccnn12 | -4.4% (active) |
| CC(C)(C)C(=O)c1c2c(c3ccc4c5ccccc5ccc4n13)C(=O)c1ccccc1C2=O | 85.4% |
| O=C(CSc1nc2c(c(=O)[nH]1)CCCC2)Nc1ccccc1C(=O)O | 89.5% |
| O=C1Nc2cc(-c3ccc(NS(=O)(=O)c4ccc(-c5ccccc5)cc4)cc3)ccc2/C1=C/c1ccc[nH]1 | 40.7% |
| COc1cc(/C=C/C(=O)c2cnn(-c3cc(=O)[nH]c4ccc(C)cc34)c2C)cc(OC)c1OC | 16.4% |
| O=C(N/N=C/c1ccc(Br)o1)c1[nH]c2ccc(Br)cc2c1-c1ccccc1 | 2.87% (active) |
| Cc1cc(Cl)ccc1NC(=O)Nc1ccc(-c2ccc3c(c2)NC(=O)/C3=C\c2ccc[nH]2)cc1 | 99% |
| Cc1cc(=O)oc2cc(OCC(O)CNN3C(=O)c4cccc5c(N6CCN(C)CC6)ccc(c45)C3=O)ccc12 (stereo not given) | 96.2% |
| COc1ccc2[nH]c(=O)cc(-n3ncc(C(=O)/C=C/c4cc(OC)c(OC)c(OC)c4)c3C)c2c1 | 14.6% |
| CCN1CCN(Cc2ccc(C(=O)Nc3cccc(Nc4ccc5c(OC)cccc5n4)c3)cc2C(F)(F)F)CC1 | -98.3% (active) |
| COc1ccc(-c2nc3ccc(-c4nnc(SCc5ccccc5)o4)cc3[nH]2)cc1 | -77.1% (active) |
| Nc1nn2c(-c3cc4ccccc4oc3=O)ccnc2c1N=Nc1ccccc1 | 81.8% |
| COC(=O)c1c(C(=O)OC)c2c3ccccc3c3ccccc3n2c1C(=O)C(F)(F)F | 64.8% |
| Nc1cc(-c2c[nH]c3ccc(Cl)cc23)nc2cc(-c3c[nH]c4ccccc34)nn12 | -19.1% (active) |
| O=C(N/N=C/c1ccc(B(O)O)s1)c1[nH]c2ccc(Br)cc2c1-c1ccccc1 | -59.8% (active) |
| Oc1ccc(Cl)c(Nc2ncnc3c2cnn3CC(Cl)c2ccc(Br)cc2)c1 (stereo not given) | 18.3% |
| O=C1CCC(N2C(=O)c3cccc(NCCOCCOCCOCCC(=O)NCCCC(=O)NC(c4ccc5c(c4)OCO5)c4cc(Cl)c5cccnc5c4O)c3C2=O)C(=O)C1 (stereo not given) | 69.8% |

| Structure (SMILES) | growth |
| --- | --- |
| O=C1/C(=C/c2cnc(-c3ccccc3)s2)SC(=S)N1Cc1ccc2c(c1)OCO2 | 37.3% |
| CCCSc1nnc(-c2c(C)nc3sccn23)o1 | 79.4% |
| COc1ccc2[nH]cc(-c3cc4nc(-c5cn(C)c6ncc(Br)cc56)cc(N)n4n3)c2c1 | -86.1% (active) |
| C=CCn1c(O)c(N=Nc2nc(-c3cc4ccccc4oc3=O)cs2)c2ccccc21 | 94.3% |
| CS(=O)(=O)Nc1cccc(-n2cnc3cc(-c4ccc(O)cc4)ccc32)c1 | 30.6% |
| CC[C@@]12CC(C(=O)OC)=C3Nc4cc5c(cc4[C@@]34CCN(C[C@H]3O[C@H]31)[C@@H]24)[C@@H]1[C@H](O5)[C@@H](O)[C@@]2(CC)CC(C(=O)OC)=C3Nc4cc(O)ccc4[C@@]34CCN1[C@@H]24 | -55.8% (active) |
| CCc1ccccc1NC(=O)N/C(N)=N/c1nc2ccccc2s1 | 4.86% (active) |
| CC(C)(C)OC(=O)N1C/C(=C\c2ccc(F)cc2)C(=O)/C(=C/c2ccc(F)cc2)C1 | -37.4% (active) |
| COc1cc(C=O)ccc1Oc1nc(Nc2ccc(F)cc2)nc(N(C)C)n1 | 69.2% and 58.3% |
| COc1ccccc1NC(=O)N/N=C/c1c[nH]c2ccccc12 | 42% |
| COc1ccc(N=Nc2c(N)nn3c(N)c(C#N)c(-c4ccc(C)cc4)nc23)cc1 | 17.4% |
| O=C1Nc2ccccc2/C1=C\c1ccc(OCC(=O)c2ccc(Br)cc2)cc1 | 67.8% |
| CC(=O)c1ccc2c(N)c(C(=O)Nc3ccc(C(F)(F)F)cc3)sc2n1 | 56.9% |
| COC(=O)c1c(C(=O)OC)c2c3ccccc3c3ccccc3n2c1C(=O)C(C)(C)C | 60.7% |
| CNS(=O)(=O)N1CCc2c(Br)c3c(c(OC)c2C1CCc1ccccc1)OCO3 (stereo not given) | 5.41% (active) |
| O=C(N/N=C/c1c[nH]c2ccccc12)Nc1ccc(F)c(Cl)c1 | 32.1% |
| NC(=Nc1ccc(OCCCCCCCCn2cnnn2)cc1)c1ccccc1 | 35.2% |
| CNc1nc2ccccc2n2c(-c3ccc(O)c(O)c3)cnc12 | 3.52% (active) |
| Clc1ccc2c(NCCNC34CC5CC(CC(C5)C3)C4)ccnc2c1 | -80.8% (active) |
| NC(=O)c1ccc(-c2ccc3ncnc(N4CCc5cc(F)c(Cl)cc54)c3c2)cn1 | 31.1% |
